Assay [1] has as its target Luciferin 4-monooxygenase (Photinus pyralis) (UniProt P08659). Briefly: qHTS assay to identify small molecule inhibitors of firefly luciferase (AID 1224835). Further: nearly all actives have a fitted effect of over 25% in size. In short, it runs like this: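 Inhibition of purified Photinus luciferase is measured by luminescence. Substrate levels (D-luciferin, ATP) sit at their KM values. Each compound is tested in a concentration series.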
(Quantitative high-throughput screening tests each substance at several concentrations.)

Assay [2] in a line: qHTS assay to identify small molecule agonists of the constitutive androstane receptor (CAR) signaling pathway - cell viability counter screen (AID 1224836). Further: nearly all actives have a fitted effect of over 45% in size. In short, it runs like this: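 Cells were seeded and incubated 4 hrs. Compounds were added across 15 concentrations together with PK11195 at 0.75 uM final. Plates were incubated 23 hrs at 37 C. CellTiter-Fluor was added and fluorescence measured.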

Assay [3] is described as follows: qHTS assay to identify small molecule antagonists of the estrogen related receptor signaling pathway with the pleiotropic PPARgamma coactivator (PGC) from Tox21 10K library - cell viability counter screen (AID 1224840; active means well fitted cell-killing curve with a large enough effect in the repeat runs, not every such curve was filed as active; further: nearly all actives have a fitted effect of over 40% in size). The method, boiled down:
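Compounds in DMSO, alongside positive and negative controls, were pinned onto PGC/ERR cells (2,000 per well). Exposure lasted 17.5 hours at 37 C, followed by a 30-minute CellTiter-Fluor incubation and fluorescence reading.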

Assay [4] in a line: qHTS assay to identify small molecule agonists of the hypoxia (HIF-1) signaling pathway - cell viability counter screen (AID 1224844; calls by dose curve; further: nearly all actives have a fitted effect of over 50% in size; further: potency means the concentration at half of the fitted maximal effect). In short, it runs like this:
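Luminescent ATP content (CellTiter-Glo, 30 min, room temperature) served as the viability measure in HRE-bla ME-180 cells exposed to compounds for 17 hrs in low-serum medium (0.5% dialyzed FBS).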

The nature of assay [5]: qHTS assay to identify small molecule agonists of H2AX (AID 1224845; active means well fitted activation curve with a large enough effect in the signal ratio in the repeat runs, not every such curve was filed as active; the % refers to the signal ratio; further: potency means the concentration at half of the fitted maximal effect). In short, it runs like this:
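Phospho-H2AX Ser139 measured by HTRF (ex 320 nm; em 665 and 620 nm) after 24 hr antibody incubation. Compounds, 15 concentrations, 0.76% DMSO, were applied to CHO-K1 cells for 3hr at 37C before lysis.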

A short description of assay [6]: qHTS assay to identify small molecule agonists of the hypoxia (HIF-1) signaling pathway (AID 1224846; active means well fitted activation curve with a large enough effect in the signal ratio in the repeat runs, not every such curve was filed as active; the % refers to the signal ratio). The method, boiled down: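 Measured by blue/green FRET after loading CCF4-AM: beta-lactamase expressed from a hypoxia response element in ME-180 cells. Test agents were delivered in DMSO and left 17 hrs; cells had been plated 5 hrs earlier in low-serum (0.5% dialyzed FBS) medium.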

Assay [7] can be described thus: qHTS assay to identify small molecule agonists of H2AX - cell viability counter screen (AID 1224847; calls by dose curve; further: nearly all actives have a fitted effect of over 30% in size; further: potency means the concentration at half of the fitted maximal effect). The method, boiled down: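 Cytotoxicity counter screen in wild-type CHO-K1 cells: a 3 hr compound treatment at 37C across 15 concentrations, followed by CellTiter-Glo luminescence to gauge viable cells.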
Assay [8] in a line: qHTS RealTime-Glo MT Cell Viability Assay in HepG2 cells - 24 hour (AID 1224867). Further: nearly all actives have a fitted effect of over 50% in size. The method, boiled down:
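Real-time, nonlytic viability: 600 HepG2 cells/well mixed with NanoLuc enzyme plus prosubstrate; 5 h settle, compound (DMSO) added by pintool; luminescence monitored over 40 h at 37 C.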

A short description of assay [9]: qHTS RealTime-Glo MT Cell Viability Assay in HEK293 cells - 32 hour (AID 1224868). Further: nearly all actives have a fitted effect of over 50% in size. Further: potency means the concentration at half of the fitted maximal effect. In short, it runs like this: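 Cells + reagent dispensed (600 cells/well, HEK293) → 5 h at 37 C/5% CO2 → 23 nL compound in DMSO pinned → 40 h at 37 C → luminescence read at 0, 8, 16, 24, 32, 40 h.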
Assay [10] is described as follows: A CellTox Green Cytotoxicity Assay to monitor cytotoxicity in HEK293 cells - 0 hour (AID 1224869). Further: nearly all actives have a fitted effect of over 50% in size. In short, it runs like this: (§1)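 Each value comes from one timepoint of a single continuous run in which HEK293 cells with CellTox Green were exposed to compound for up to 40 h at 37 C, dye fluorescence rising with cell death.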
The nature of assay [11]: qHTS RealTime-Glo MT Cell Viability Assay in HepG2 cells - 40 hour (AID 1224870). Further: nearly all actives have a fitted effect of over 50% in size. In short, it runs like this: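 Real-time viability: cells seeded at 600 per well together with NanoLuc and cell-permeant prosubstrate, compounds added after 5 h incubation. Luminescence tracked at 0, 8, 16, 24, 32 and 40 h of exposure.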
A short description of assay [12]: A CellTox Green Cytotoxicity Assay to monitor cytotoxicity in HEK293 cells - 40 hour (AID 1224871). Further: nearly all actives have a fitted effect of over 45% in size. In short, it runs like this:
as §1

The target in assay [13] is Nuclear receptor subfamily 1 group I member 3 (Homo sapiens) (UniProt Q14994). Briefly: qHTS assay to identify small molecule antagonists of the constitutive androstane receptor (CAR) signaling pathway (AID 1224838).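 Further: HepG2 cells stably expressing hCAR with CYP2B6 luciferase reporter stimulated by CITCO; nearly all actives have a fitted effect of over 40% in size.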 The method, boiled down: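 Quantitative HTS in double-stable HepG2-CYP2B6-hCAR cells. After 4 h plating, cells get compound (15 concentrations) and CITCO at 50 nM final, incubate 24 h at 37 C, then ONE-Glo luminescence is read.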
Chain of Nuclear receptor subfamily 1 group I member 3 (Homo sapiens) (Q14994 whole entry, looked up): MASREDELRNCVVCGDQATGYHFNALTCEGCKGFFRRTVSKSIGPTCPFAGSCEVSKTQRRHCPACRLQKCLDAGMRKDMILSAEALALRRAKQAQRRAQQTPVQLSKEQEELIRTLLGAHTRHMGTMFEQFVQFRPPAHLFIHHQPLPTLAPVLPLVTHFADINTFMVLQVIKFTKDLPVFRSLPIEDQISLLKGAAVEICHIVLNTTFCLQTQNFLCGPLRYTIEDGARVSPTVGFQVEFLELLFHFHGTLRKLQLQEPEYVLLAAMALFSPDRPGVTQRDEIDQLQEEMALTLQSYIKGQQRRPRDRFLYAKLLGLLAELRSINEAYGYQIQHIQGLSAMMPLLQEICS

Assay [14] can be described thus: qHTS assay to identify small molecule antagonists of the estrogen related receptor signaling pathway with the pleiotropic PPARgamma coactivator (PGC) from Tox21 10K library (AID 1224841; call rule not given here; further: potency means the concentration at half of the fitted maximal effect). The method, boiled down:
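Compound exposure ran 18 hours at 37 C in PGC/ERR cells (2,000/well) that had first rested 6 hours in a 37 C/5% CO2 incubator. Luciferase activity was then detected with One-Glo after a 30-minute room-temperature step.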

Assay [15] is described as follows: qHTS assay to identify small molecule agonists of the estrogen related receptor signaling pathway with the pleiotropic PPARgamma coactivator (PGC) from Tox21 10K library (AID 1224842). Further: nearly all actives have a fitted effect of over 15% in size. In short, it runs like this: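 Luminescence from One-Glo (30 min, room temperature) measured after PGC/ERR cells had 18 h at 37 C with pinned compound (23 nL in DMSO). Cells had been seeded at 2,000 per well and pre-incubated 6 h.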

Assay [16] addresses Thyrotropin receptor (Homo sapiens) (UniProt P16473). Kind of assay: qHTS assay to identify small molecule agonists of the thyroid stimulating hormone receptor (TSHR) signaling pathway (AID 1224843; calls by dose curve; further: nearly all actives have a fitted effect of over 45% in size). The method, boiled down:
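Screening of the Tox21 10K collection used HEK293 cells engineered with TSHR at 800 cells per well. After a 30-min room-temperature compound exposure, HTRF cAMP reagents were added and fluorescence recorded 1 h later.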

A short description of assay [17]: qHTS assay to identify small molecule antagonists of the estrogen related receptor (ERR) signaling pathway from Tox21 library (AID 1224848). Further: nearly all actives have a fitted effect of over 50% in size. Further: potency means the concentration at half of the fitted maximal effect. The method, boiled down: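 Antagonist-mode screen of the Tox21 10K library in an NTP-provided ERR reporter cell line; 18 h compound exposure at 37 C, luminescence measured with ONE-Glo.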
Assay [18] in a line: qHTS assay to identify small molecule agonists of the estrogen related receptor (ERR) signaling pathway from Tox21 library (AID 1224849; calls by dose curve; further: nearly all actives have a fitted effect of over 15% in size). Conditions: ERR reporter cell line, ONE-Glo luciferase, 18 h; at 92.4 µM (top of the series) unless noted. In short, it runs like this:
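We plated ERR reporter cells, waited 6 h, added compounds in DMSO by pin tool and incubated them 18 h at 37 C. ONE-Glo was then added and luminescence read after 30 min.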

Assay [19] is described as follows: qHTS assay to identify small molecule antagonists of the constitutive androstane receptor (CAR) signaling pathway - cell viability counter screen (AID 1224837). Further: nearly all actives have a fitted effect of over 45% in size. In short, it runs like this:
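Fluorescence from CellTiter-Fluor served as the viability signal. Human hepatoma HepG2 cells stably bearing hCAR and CYP2B6-2.2kb received compound plus CITCO (50 nM final) for 23 hr.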

Assay [20] has as its target Nuclear receptor subfamily 1 group I member 3 (Homo sapiens) (UniProt Q14994). Briefly: qHTS assay to identify small molecule agonists of the constitutive androstane receptor (CAR) signaling pathway (AID 1224839). Further: nearly all actives have a fitted effect of over 15% in size. Further: potency means the concentration at half of the fitted maximal effect.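 On activation: HepG2 cells stably carrying human CAR and a CYP2B6 luciferase reporter.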 In short, it runs like this:
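Cells were plated and incubated 4 hrs, then dosed with compounds at 15 concentrations. PK11195 was added to 0.75 uM final. After 24 hrs at 37 C, luciferase luminescence was measured.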

Values without a mark were called inactive. Results filed as inconclusive are left out. Active and inactive are the calls of the source. Unless noted, the call rests on the fitted dose curve; in most records, active means well fitted curve in the direction sought with a large enough effect in the repeat runs; inconclusive means weak or mixed curves; inactive means no such curve, though single readings can be large; an effect the other way counts as inactive or inconclusive.
On the % scale 0 is the no-effect control and ±100 the full control effect.

Chain of Thyrotropin receptor (Homo sapiens) (P16473 whole entry, looked up): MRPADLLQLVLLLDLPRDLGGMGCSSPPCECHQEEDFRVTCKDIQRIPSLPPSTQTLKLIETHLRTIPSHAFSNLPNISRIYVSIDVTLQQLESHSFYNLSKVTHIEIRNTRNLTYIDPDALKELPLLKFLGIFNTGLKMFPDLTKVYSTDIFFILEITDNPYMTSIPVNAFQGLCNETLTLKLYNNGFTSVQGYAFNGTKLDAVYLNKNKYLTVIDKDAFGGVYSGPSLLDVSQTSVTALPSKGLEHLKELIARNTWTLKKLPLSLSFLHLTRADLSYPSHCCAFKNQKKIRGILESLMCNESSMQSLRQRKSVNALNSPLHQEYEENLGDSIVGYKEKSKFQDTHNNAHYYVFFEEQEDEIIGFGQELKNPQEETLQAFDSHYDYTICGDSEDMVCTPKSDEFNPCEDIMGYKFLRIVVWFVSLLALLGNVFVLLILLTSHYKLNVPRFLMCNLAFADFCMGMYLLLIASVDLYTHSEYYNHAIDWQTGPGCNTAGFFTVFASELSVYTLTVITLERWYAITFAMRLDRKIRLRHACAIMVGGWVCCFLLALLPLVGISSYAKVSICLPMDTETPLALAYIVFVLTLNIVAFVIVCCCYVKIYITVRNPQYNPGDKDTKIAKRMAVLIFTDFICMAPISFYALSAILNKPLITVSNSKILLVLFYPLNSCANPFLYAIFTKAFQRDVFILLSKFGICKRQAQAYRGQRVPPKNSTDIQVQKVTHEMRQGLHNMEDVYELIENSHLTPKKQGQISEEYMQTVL
Chain of Luciferin 4-monooxygenase (Photinus pyralis) (P08659 whole entry, looked up): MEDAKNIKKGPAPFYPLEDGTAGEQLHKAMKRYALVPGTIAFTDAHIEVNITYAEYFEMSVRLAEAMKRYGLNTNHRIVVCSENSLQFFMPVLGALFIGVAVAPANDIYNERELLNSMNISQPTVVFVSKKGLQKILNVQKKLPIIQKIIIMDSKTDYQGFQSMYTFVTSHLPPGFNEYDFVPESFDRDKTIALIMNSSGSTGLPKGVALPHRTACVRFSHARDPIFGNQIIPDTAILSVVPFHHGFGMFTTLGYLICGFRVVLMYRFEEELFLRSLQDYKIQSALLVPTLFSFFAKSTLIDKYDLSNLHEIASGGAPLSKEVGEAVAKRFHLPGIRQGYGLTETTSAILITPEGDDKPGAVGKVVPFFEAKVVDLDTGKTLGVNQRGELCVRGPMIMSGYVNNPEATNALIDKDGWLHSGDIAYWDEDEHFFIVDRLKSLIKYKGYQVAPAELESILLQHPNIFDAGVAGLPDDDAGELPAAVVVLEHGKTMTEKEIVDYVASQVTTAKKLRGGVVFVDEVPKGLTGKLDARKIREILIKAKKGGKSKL

With `N#CCCC#N`, the Potency result in assay [1], in [2], in assay [3], in assay [4], in [5] and in assay [7] was “inactive” in each case. The Potency entry in assay [8], in assay [9], in assay [10], in assay [11] and in assay [12] was “inactive” each time. The result in [6] was inactive.
On to `C[C@H]1CCC[C@H](O)CCCCCc2cc(O)cc(O)c2C(=O)O1`, for which the Potency result in [1], in [2], in assay [13], in [16], in assay [4] and in assay [5] was “inactive” in each case. The Potency entry in assay [8], in assay [10], in assay [11] and in assay [12] was “inactive” each time. Also, the Potency is 54.9 µM (active) in assay [14], 54.9 µM (active) in assay [17] and 34.9 µM (active) in [9]. For the same molecule, the call in assay [15] and in [6] was inactive. Moreover, the activity change, positive = activation in assay [18] is -54.5%.
As to `CCC#N`, the Potency result in assay [1], in assay [19], in [13], in [3], in assay [14] and in [16] was “inactive” in each case. The Potency result in assay [4], in assay [7], in assay [17], in assay [8], in assay [9] and in [10] was “inactive” each time. Moreover, in [11], the Potency entry was “inactive”. Also, the call in [15] and in assay [6] was inactive. Further, the activity change, positive = activation in [18] is 0.336%.
On to `C=CCC1=C(C)[C@@H](OC(=O)[C@@H]2[C@@H](C=C(C)C)C2(C)C)CC1=O`, for which the Potency result in assay [1], in assay [19], in assay [13], in [16], in [10] and in [11] was “inactive” each time. In addition, the Potency in [20] was 24.3 µM (active); in [4], 54.9 µM (active); in assay [5], 56.6 µM (active); in [7] it was 50.5 µM (active); in [17], 21.7 µM (active); in [9] it was 13.8 µM (active). For the same molecule, the call in assay [15] was inactive. Further, the activity change, positive = activation in assay [18] was -64.6%.
Turning to `COc1cc(OC)nc(Sc2cccc(Cl)c2C(=O)O)n1`, the Potency entry in [1], in assay [19], in [13], in [20], in [3] and in assay [14] was “inactive” in each case. The Potency result in assay [16], in assay [4], in assay [5], in [7], in assay [17] and in [8] was “inactive” throughout. In addition, the Potency entry in [9], in [10], in assay [11] and in assay [12] was “inactive” throughout. Besides, the call in assay [15] and in assay [6] was inactive. The activity change, positive = activation in [18] was 0.33%.
`C[N+](C)=CCl`: the Potency result in assay [1], in assay [2], in [3], in assay [4], in assay [7] and in [8] was “inactive” in each case. The Potency entry in assay [9], in [10] and in assay [11] was “inactive” throughout. The call in assay [6] was inactive.
Consider `O=[N+]([O-])c1cccc2cccnc12`, for which the Potency entry in assay [1], in assay [19], in assay [13], in [3], in assay [16] and in assay [4] was “inactive” each time. In addition, the Potency result in assay [7], in assay [8], in assay [10], in assay [11] and in assay [12] was “inactive” throughout. Also, the outcome in [6] was inactive.
For the molecule `ClC(Cl)Br`, the Potency entry in [1], in assay [19], in [13], in assay [20], in [3] and in assay [16] was “inactive” in each case. Also, the Potency result in assay [4], in assay [5], in assay [7], in assay [8], in assay [10] and in assay [11] was “inactive” in each case. In addition, the Potency result in assay [12] was “inactive”. In addition, the call in [6] was inactive.

The record behind these values is PubChem BioAssay (Tox21).
